Results filed as inconclusive are left out. Activity calls are given as the source filed them. The call rests on the fitted dose curve.
Test: qHTS assay to identify small molecule agonists of the AP-1 signaling pathway - cell viability counter screen (AID 1159525); further: nearly all actives have a fitted effect of over 55% in size
Settings: ME-180 (cervical carcinoma) AP-1-bla cells viability, ATP luminescence, 5 h; series mostly up to 76.8 µM
From the text: National Center for Advancing Translational Sciences [NCATS]
NIH Chemical Genomics Center [NCGC]
U.S. Environmental Protection Agency [EPA]
National Institutes of Environmental Health Sciences [NIEHS]
National Toxicology Program [NTP]
U.S. Food and Drug Administration [FDA]
Activator protein-1 (AP-1), a transcription factor, plays an important role in tumor genesis by regulating genes involved in cell proliferation, differentiation, apoptosis, and angiogenesis. AP-1 activity is induced by a complex network of signaling pathways that involves extracellular signals, such as growth factors. The AP-1 protein complex formed from c-Fos and c-Jun binding to the AP-1 response element results in transcriptional activation of genes containing such elements within their promoter.
Low molecular weight molecules have been discovered and developed to modulate various components of these signaling pathways, for example, MAP kinase inhibitors. However, many points of pathway modulation remain untested due to the lack of chemical probes making this signaling locus of general interest.
Using a beta-lactamase reporter-gene under control of the AP-1 response element, a cell-based assay [CellSensor(TM) AP-1-bla ME-180 developed by Invitrogen Corp.] was used to measure EGF-induced signaling. The Tox21 10K library compounds were measured for their ability to positively modulate the action of EC50 EGF on reporter gene activity. Compounds were screened in a 15-pt titration series in 1536-well format. The cytotoxicity of the Tox21 compound library against this cell line was tested in parallel by measuring the intra cellular ATP content in the same wells.
Tox21 Assay Protocol Summary:
2500 cells/5uL in Opti-MEM medium containing 0.5% dialyzed FBS, 0.1 mM NEAA, 1 mM sodium pyruvate and 10 mM HEPES was dispensed into 1536-well black wall/clear bottom plates using a Multidrop dispenser and cells were cultured at 37 degrees Celsius overnight. Next day 23 nL of compounds dissolved in DMSO, positive controls or DMSO were delivered to each well using a pin tool. The plates were incubated at 37 degrees Celsius for 5 hours. 1 uL of LiveBLAzerTM B/G FRET substrate (Solution A+B+C+D) was added to each well using a Flying Reagent Dispenser. After incubated at room temperature for 2.5 hours the plates were measured on an EnVision plate reader at Excitation 405nm, Emission1=460nm and Emission 2=530nm. The %Activity was determined from the ratio of 460nm/530nm.
After the plates were read for Beta-Lactamase assay on Envision; 3 ul Cell Titer Glo (Promega) was added to measure the cytotoxicity and the plates were then incubated at RT in dark for 30 min. The luminescence was read on ViewLux (Perkin Elmer, Shelton, CT) using 6 sec exposure. ViewLux data was expressed as relative luminescence units.
For primary data analysis, raw plate reads for each titration point were first normalized relative to […] EGF control (100%) and DMSO only wells (basal, 0%).
For primary data analysis for viability assay, raw plate reads for each titration point were first normalized Tetra n-octyl ammonium bromide control (-100%) and DMSO (control, 100%).

Structure (SMILES) | outcome
C1CNCCN1 | inactive
O=c1cc[nH]c(=O)[nH]1 | inactive
CO[C@H]1C=CO[C@@]2(C)Oc3c(C)c(O)c4c(O)c(c(/C=N/N5CCN(C)CC5)c(O)c4c3C2=O)NC(=O)/C(C)=C\C=C[C@H](C)[C@H](O)[C@@H](C)[C@@H](O)[C@@H](C)[C@H](OC(C)=O)[C@@H]1C | inactive
CCc1cc(C(N)=S)ccn1 | inactive
NC(=O)N1c2ccccc2C=Cc2ccccc21 | inactive
C[C@]12CC[C@@H]3c4ccc(O)cc4C[C@@H](CCCCCCCCCS(=O)CCCC(F)(F)C(F)(F)F)[C@H]3[C@@H]1CC[C@@H]2O (stereo not given in full) | inactive
CC(C)CC(C)CC(O)CC(C)C (stereo not given) | inactive
NCCNc1cccc2ccccc12 | inactive
Cc1cnc(NC(=O)C2=C(O)c3ccccc3S(=O)(=O)N2C)s1 | inactive
C=CCOC(=O)CC(C)C | inactive
COCCOCCOC | inactive
CCCCNC(=O)NS(=O)(=O)c1ccc(N)cc1 | inactive
COc1ccc(C(=O)c2ccccc2)c(O)c1 | inactive
C=CC(=O)NC(C)(C)CS(=O)(=O)O | inactive
Cc1c(N(C)CS(=O)(=O)O)c(=O)n(-c2ccccc2)n1C | inactive
O=c1c(-c2ccc(O)cc2)coc2cc(O)cc(O)c12 | inactive
C#C[C@]1(O)CC[C@H]2[C@@H]3CCC4=CC(=O)CC[C@@H]4[C@H]3CC[C@@]21CC | inactive
CC(=O)Oc1ccccc1C(=O)O | inactive
NC(=O)N/N=C/c1ccc([N+](=O)[O-])o1 | inactive
N[C@@H](Cc1c[nH]c2ccc(O)cc12)C(=O)O | inactive

Structure (SMILES) | outcome
CN(C)Cc1cc(CN(C)C)c(O)c(CN(C)C)c1 | inactive
NC(N)=NC(N)=NCCc1ccccc1 | inactive
NC(=O)OCC(COC(N)=O)c1ccccc1 | inactive
C[C@]12CC[C@@H]3c4ccc(O)cc4CC[C@H]3[C@@H]1CCC2=O | inactive
O=C1CCCCCN1 | inactive
COc1cc2c(c(OC)c1OC)-c1ccc(OC)c(=O)cc1[C@@H](NC(C)=O)CC2 | inactive
c1ccc2[nH]c(-c3cscn3)nc2c1 | inactive
COc1ccccc1NC(=O)CC(C)=O | inactive
Cc1cccc(C)c1O | inactive
COc1ccccc1O | inactive
C[C@]12C=CC(=O)C=C1CC[C@@H]1[C@@H]2C(=O)C[C@@]2(C)[C@H]1CC[C@]2(O)C(=O)CO | inactive
CCN(CC)CCOC(=O)c1ccc(N)cc1 | inactive
OC[C@@H](O)[C@@H](O)[C@H](O)[C@H](O)CO | inactive
C#C[C@]1(O)CC[C@H]2[C@@H]3CCc4cc(O)ccc4[C@H]3CC[C@@]21C | inactive
CC(C)(C)NCC(O)c1ccc(O)c(CO)c1 (stereo not given) | inactive
O=C(O)Cc1cccc2ccccc12 | inactive
CCOC(=O)C(C)(C)Oc1ccc(Cl)cc1 | inactive
COCC(C)N (stereo not given) | inactive
CCCCCCCCCCCCCCCCCC(=O)OCC(O)CO (stereo not given) | inactive
NC(=O)c1ccc([N+](=O)[O-])cc1Cl | inactive
